Assay results from PubChem BioAssay AID1159580 (chemical genetic matrix, 2015).
The campaign covered roughly 5,500 compounds. About 2,000 (36%) were called active. Not shown: some 18% with an inconclusive outcome. Cut-off read from the data, not from the text of the source: active = normalized growth mostly below about 0.91 (no sharp cut-off); inconclusive = no clear call, values can overlap the other calls; inactive = mostly above about 0.92. Some of the results follow.

Assay: chemical genetic growth profiling, strain panel (AID 1159580);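 note: tested at 20 µM; growth read once vehicle control cultures reached saturation at 30 °C; 1 = growth at the plate median or of vehicle wells; lower values mean less growth of the strain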
Conditions: growth OD

Measured: normalized growth

CC(C(=O)O)c1ccc(N2Cc3ccccc3C2=O)cc1 (configuration not stated)
active: S. cerevisiae deletion strains, locus YNL322C, strain KRE1 (second series), hits give low values 0.818
inactive: S. cerevisiae deletion strains, locus YKL009W, strain mrt4, hits give low values 0.998 | S. cerevisiae deletion strains, locus YKL068W, hits give low values 1 | S. cerevisiae deletion strains, locus YKL085W, strain MDH1 (second series), hits give low values 0.99 | S. cerevisiae deletion strains, locus YKL085W, strain MDH1, hits give low values 0.99 | S. cerevisiae deletion strains, locus YKL160W, strain elf1, hits give low values 0.986 | S. cerevisiae deletion strains, locus YKL190W, strain CNB1, hits give low values 1.01 | S. cerevisiae deletion strains, locus YKR001C, strain vps1, hits give low values 0.976 | S. cerevisiae deletion strains, locus YKR026C, strain gcn3, hits give low values 0.986 | S. cerevisiae deletion strains, locus YKR091W, strain srl3, hits give low values 0.983 | S. cerevisiae deletion strains, locus YLL001W, strain dnm1, hits give low values 0.96 | S. cerevisiae deletion strains, locus YLL026W, hits give low values 0.988 | S. cerevisiae deletion strains, locus YLL041C, strain sdh2, hits give low values 0.99 | S. cerevisiae deletion strains, locus YLR027C, strain aat2, hits give low values 0.985 | S. cerevisiae deletion strains, locus YLR039C, strain RIC1, hits give low values 0.994 | S. cerevisiae deletion strains, locus YLR058C, strain SHM2, hits give low values 1.01 | S. cerevisiae deletion strains, locus YLR102C, strain apc9, hits give low values 0.992 | S. cerevisiae deletion strains, locus YLR113W, strain HOG1, hits give low values 0.984 | S. cerevisiae deletion strains, locus YLR221C, strain rsa3, hits give low values 0.928 | S. cerevisiae deletion strains, locus YLR258W, strain gsy2, hits give low values 0.976 | S. cerevisiae deletion strains, locus YLR262C, strain YPT6 (second series), hits give low values 0.966 | S. cerevisiae deletion strains, locus YLR262C, strain YPT6, hits give low values 1.03 | S. cerevisiae deletion strains, locus YLR268W, strain sec22, hits give low values 0.997 | S. cerevisiae deletion strains, locus YLR320W, strain mms22, hits give low values 0.918 | S. cerevisiae deletion strains, locus YLR330W, strain CHS5, hits give low values 1.01 | S. cerevisiae deletion strains, locus YLR342W, strain FKS1 (second series), hits give low values 1.01 | S. cerevisiae deletion strains, locus YLR342W, strain FKS1, hits give low values 0.981 | S. cerevisiae deletion strains, locus YLR357W, strain rsc2, hits give low values 0.957 | S. cerevisiae deletion strains, locus YLR370C, strain arc18, hits give low values 0.974 | S. cerevisiae deletion strains, locus YLR371W, strain rom2, hits give low values 0.995 | S. cerevisiae deletion strains, locus YLR384C, strain iki3, hits give low values 0.984 | S. cerevisiae deletion strains, locus YLR418C, strain cdc73, hits give low values 0.951 | S. cerevisiae deletion strains, locus YML016C, strain PPZ1, hits give low values 1.02 | S. cerevisiae deletion strains, locus YML032C, strain rad52, hits give low values 0.975 | S. cerevisiae deletion strains, locus YML120C, strain ndi1, hits give low values 0.934 | S. cerevisiae deletion strains, locus YML124C, strain tub3, hits give low values 0.993 | S. cerevisiae deletion strains, locus YMR058W, strain fet3, hits give low values 0.984 | S. cerevisiae deletion strains, locus YMR078C, strain ctf18, hits give low values 0.995 | S. cerevisiae deletion strains, locus YMR125W, strain sto1, hits give low values 0.973 | S. cerevisiae deletion strains, locus YMR129W, hits give low values 0.986 | S. cerevisiae deletion strains, locus YMR205C, strain PFK2, hits give low values 0.98 | S. cerevisiae deletion strains, locus YMR223W, strain ubp8, hits give low values 0.98 | S. cerevisiae deletion strains, locus YMR231W, strain pep5, hits give low values 0.988 | S. cerevisiae deletion strains, locus YMR307W, strain GAS1, hits give low values 1.07 | S. cerevisiae deletion strains, locus YNL067W, strain RPL9B, hits give low values 1.01 | S. cerevisiae deletion strains, locus YNL071W, strain lat1, hits give low values 0.999 | S. cerevisiae deletion strains, locus YNL153C, strain GIM3, hits give low values 1.01 | S. cerevisiae deletion strains, locus YNL183C, strain NPR1, hits give low values 0.941 | S. cerevisiae deletion strains, locus YNL209W, strain ssb2, hits give low values 0.973 | S. cerevisiae deletion strains, locus YNL233W, strain BNI4, hits give low values 1.01 | S. cerevisiae deletion strains, locus YNL248C, strain rpa49, hits give low values 0.968 | S. cerevisiae deletion strains, locus YNL250W, strain rad50, hits give low values 1.01 | S. cerevisiae deletion strains, locus YNL271C, strain bni1, hits give low values 0.984 | S. cerevisiae deletion strains, locus YNL298W, strain CLA4, hits give low values 0.981 | S. cerevisiae deletion strains, locus YNL307C, strain MCK1, hits give low values 0.986 | S. cerevisiae deletion strains, locus YNL322C, strain KRE1, hits give low values 1.01 | S. cerevisiae deletion strains, locus YNR049C, strain mso1, hits give low values 0.987 | S. cerevisiae deletion strains, locus YNR052C, strain pop2, hits give low values 0.989 | S. cerevisiae deletion strains, locus YOL006C, strain TOP1, hits give low values 0.975 | S. cerevisiae deletion strains, locus YOL012C, strain htz1 1.17 | S. cerevisiae deletion strains, locus YOL147C, strain pex11, hits give low values 0.991 | S. cerevisiae deletion strains, locus YOR001W, strain rrp6, hits give low values 0.981 | S. cerevisiae deletion strains, locus YOR061W, strain CKA2, hits give low values 1.02 | S. cerevisiae deletion strains, locus YOR069W, strain VPS5, hits give low values 1.01 | S. cerevisiae deletion strains, locus YOR070C, strain gyp1, hits give low values 0.982 | S. cerevisiae deletion strains, locus YOR080W, strain dia2, hits give low values 0.987 | S. cerevisiae deletion strains, locus YOR083W, strain WHI5, hits give low values 0.965 | S. cerevisiae deletion strains, locus YOR106W, strain vam3, hits give low values 0.957 | S. cerevisiae deletion strains, locus YOR136W, strain idh2, hits give low values 0.991 | S. cerevisiae deletion strains, locus YOR144C, strain elg1, hits give low values 0.995 | S. cerevisiae deletion strains, locus YOR184W, strain ser1, hits give low values 0.963 | S. cerevisiae deletion strains, locus YOR231W, strain MKK1, hits give low values 0.973 | S. cerevisiae deletion strains, locus YOR265W, strain rbl2, hits give low values 0.982 | S. cerevisiae deletion strains, locus YOR270C, strain vph1, hits give low values 1.03 | S. cerevisiae deletion strains, locus YOR290C, strain snf2, hits give low values 0.917 | S. cerevisiae deletion strains, locus YOR316C, strain cot1, hits give low values 0.998 | S. cerevisiae deletion strains, locus YPL051W, strain arl3, hits give low values 0.995 | S. cerevisiae deletion strains, locus YPL078C, strain atp4, hits give low values 0.984 | S. cerevisiae deletion strains, locus YPL106C, strain sse1, hits give low values 0.984 | S. cerevisiae deletion strains, locus YPL240C, strain hsp82, hits give low values 0.99 | S. cerevisiae deletion strains, locus YPL256C, strain CLN2, hits give low values 0.984 | S. cerevisiae deletion strains, locus YPR119W, strain clb2, hits give low values 0.993 | S. cerevisiae deletion strains, locus YPR141C, strain kar3, hits give low values 1.01 | S. cerevisiae deletion strains, locus YPR163C, strain tif3, hits give low values 0.996 | S. cerevisiae deletion strains, locus YPR167C, strain met16, hits give low values 0.982 | S. cerevisiae deletion strains, strain wtn01, hits give low values 0.987 | S. cerevisiae strains, strain wild type, hits give low values 1.01
